In general, inhibition refers to the relative decrease from the control value, in per cent.

Structures are written as SMILES. Out of some 93,000 compounds screened, about 500 (0.54%) were called active.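 The calls were made as follows: active = primary inhibition of 50% or more at 10 µM, then 40% or more on retest; inactive = the rest.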 The entries come from a sample that favours actives as a whole.

For 63 molecules, inhibition results are on record in PubChem BioAssay AID1497 (Sanford-Burnham Center for Chemical Genomics, 2009).

Integrin beta-2 (Homo sapiens) + Integrin alpha-M (Homo sapiens), sequence (P05107 whole entry, looked up, other chains not shown): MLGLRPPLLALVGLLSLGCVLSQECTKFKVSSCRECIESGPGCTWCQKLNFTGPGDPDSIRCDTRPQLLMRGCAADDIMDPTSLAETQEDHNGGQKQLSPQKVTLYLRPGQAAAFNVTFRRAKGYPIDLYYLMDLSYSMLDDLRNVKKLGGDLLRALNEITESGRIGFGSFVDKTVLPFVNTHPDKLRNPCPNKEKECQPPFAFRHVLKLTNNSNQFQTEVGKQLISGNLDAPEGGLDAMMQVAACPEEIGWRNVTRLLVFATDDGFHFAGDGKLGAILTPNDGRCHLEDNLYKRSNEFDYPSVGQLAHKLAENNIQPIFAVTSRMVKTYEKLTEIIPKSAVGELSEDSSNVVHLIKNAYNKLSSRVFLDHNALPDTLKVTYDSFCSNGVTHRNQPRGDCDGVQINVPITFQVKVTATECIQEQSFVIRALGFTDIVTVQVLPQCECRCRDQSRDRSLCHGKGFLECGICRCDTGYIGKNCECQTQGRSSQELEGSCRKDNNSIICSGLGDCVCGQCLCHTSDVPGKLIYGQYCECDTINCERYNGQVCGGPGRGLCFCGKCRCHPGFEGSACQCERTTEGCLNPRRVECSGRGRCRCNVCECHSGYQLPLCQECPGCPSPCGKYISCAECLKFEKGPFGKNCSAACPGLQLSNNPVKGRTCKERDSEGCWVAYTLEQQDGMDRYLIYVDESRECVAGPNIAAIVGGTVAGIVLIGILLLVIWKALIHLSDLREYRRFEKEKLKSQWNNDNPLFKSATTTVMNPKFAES

The assay concerns the target Integrin beta-2 (Homo sapiens) + Integrin alpha-M (Homo sapiens) (UniProt P05107+P11215). Description: antagonists of integrin CD11b/CD18-fibrinogen binding – K562 cells, luminescence, primary screen (AID 1497). To be noted: K562 CD11b/CD18 adhesion to fibrinogen, ATPlite luminescence; at 10 µM; active compounds read high; Mn2+ added to activate the integrin. In general terms: In ATP-based viability assays light output follows the ATP content of the culture.
For `CCCCc1ccc(NC(=S)N2CCCC(CO)C2)cc1` (stereo not drawn), the inhibition is -5.8% (inactive).

Take `COCCn1c(=NC(=O)c2ccccc2[N+](=O)[O-])sc2cc(S(C)(=O)=O)ccc21`: the inhibition is 25.4% (inactive). Consider `O=C(Cn1cnc2ccccc21)N/N=C/c1ccco1`, for which the inhibition is 10.1% (inactive). Under `Cc1ccc(-n2ncc3c(N4CCN(c5ccc(F)cc5)CC4)ncnc32)c(C)c1` stands 39.7% (inactive); under `Cc1cc(C)c(NC(=S)N2CCCC2C(=O)O)c(C)c1` (stereo not drawn), -8.3% (inactive).

On to `COc1ccc(C(CC(=O)Nc2ccc(C)cc2)NC(=O)C(F)(F)F)cc1` (stereo not drawn), for which the inhibition is -24.1% (inactive).

As for `CCCOc1cc(C)c(S(=O)(=O)n2nnc3ccccc32)cc1C`, the inhibition was 2.3% (inactive). The same measure for `Cc1ccc(S(=O)(=O)C(C#N)c2nc3ccccc3nc2N2CCCC2)cc1C` (stereo not drawn): 63.1% (active); for `CC(=O)N1CCN(C(=O)c2cccc(S(=O)(=O)Nc3ccc(C)cc3)c2)CC1`: -4.1% (inactive). The same measure for `Cc1ccc(C2CC(=O)NC(SCC(=O)OCc3ccccc3)=C2C#N)o1` (stereo not drawn): 29.9% (inactive); for `Cc1nnc(NC(=O)Nc2ccc(Cl)c(Cl)c2)s1`: 37% (inactive); for `COc1ccccc1N=Cc1c(O)c2ccccc2oc1=O`: 6% (inactive). As for `O=c1c(Cl)c(NCc2ccc(F)cc2Cl)cnn1C12CC3CC(CC(C3)C1)C2`, the inhibition was -4% (inactive). Take `N#Cc1c(NC(=O)c2ccc(N3CCOCC3)c([N+](=O)[O-])c2)sc2c1CCCC2`: the inhibition was 2.3% (inactive). The same measure for `CCCn1c(SCC(=O)Nc2ccc(C)c(S(=O)(=O)N3CCOCC3)c2)n[nH]c1=O`: -10.9% (inactive); for `O=C(COC(=O)Cc1ccc(F)cc1)Nc1cc(S(=O)(=O)N2CCOCC2)ccc1N1CCCC1`: -0.6% (inactive). Under `COc1ccc(CCNC(=O)CSc2nc(-c3ccc(OC)c(OC)c3)ccc2C#N)cc1` stands 18.5% (inactive); under `CCCn1c(C)cc(/C=C(\C#N)C(=O)OCC(=O)Nc2cc(OC)c(OC)c(OC)c2)c1C`, 5.7% (inactive). The same measure for `Cc1nn(CCOc2ccccc2)c(=O)n1-c1ccccc1F`: -0.4% (inactive); for `Cc1ccc(Nc2nc(-c3sc(NC(=O)c4ccccc4)nc3C)cs2)cc1`: 16.8% (inactive).

With `COc1ccc(C(=O)Nc2ccccc2C(=O)N/N=C/c2ccccc2OC)cc1`, the inhibition was 65.1% (active). Under `CCOc1ccc(NC(=O)c2ccccc2NS(C)(=O)=O)cc1` stands -19.4% (inactive); under `CC(C)(C)n1nnnc1C(c1ccc(F)cc1)N1CCN(Cc2ccc3c(c2)OCO3)CC1` (stereo not drawn), -11.6% (inactive).

As for `Cc1cc2ncn(CCCCOc3ccccc3)c2cc1C`, the inhibition was 63.9% (active). Under `CCOc1ccc(S(=O)(=O)N/N=C(\C)c2ccc(Cl)c(Cl)c2Cl)cc1` stands 8.2% (inactive).

On to `CCN(C(=O)COC(=O)c1c(NC(C)=O)sc(C)c1C)C1CCS(=O)(=O)C1` (stereo not drawn), for which the inhibition was 25.9% (inactive). The same measure for `Cc1nc(CNS(=O)(=O)c2ccc(Oc3ccccc3)cc2)cs1`: 91.7% (active).

As for `N#CCOc1ccc(C2=NO[C@@H]3[C@@H]4C[C@@H]([C@H]5C(=O)N(c6ccc7c(c6)OCO7)C(=O)[C@@H]45)[C@H]23)cc1`, the inhibition was -2% (inactive). As to `CCCn1c(N)c(C(=O)CSc2nnc(-c3cccnc3)n2-c2ccc(C)cc2C)c(=O)[nH]c1=O`, the inhibition is -8.1% (inactive).

For the molecule `Cc1ccc(S(=O)(=O)Nc2ccc3ncccc3c2)cc1`, the inhibition is 75.1% (active).

Take `COc1ccc(Br)cc1CN(C)CC(=O)Nc1cc([N+](=O)[O-])ccc1OC`: the inhibition was 33.8% (inactive). The same measure for `COc1ccccc1OCCC(=O)OCC(=O)NCc1ccccc1`: 5% (inactive); for `Cc1ccc(N/N=C2\COC(C)(C)CC2=O)cc1`: 4.6% (inactive); for `CCCC/C(C)=N/NC(=O)NC1CCCCC1`: 5.3% (inactive). `Cc1nc(NC(=O)c2cccc(Cl)c2)sc1-c1csc(Nc2cccc(Cl)c2)n1`: the inhibition is -4% (inactive). The same measure for `CC(=O)N1C(C)c2ccccc2C(C)(C)CC12CCCCC2` (stereo not drawn): -35.8% (inactive). As for `Cc1c(Cl)cccc1NC(=O)Nc1ccc(C(=O)N2CCCC2)cc1`, the inhibition was 9.6% (inactive).

`N#C/C(=C(/O)COC(=O)COc1ccc(Cl)cc1)c1nc2ccccc2[nH]1`: the inhibition is 1.5% (inactive). Turning to `Cc1ccc(/C=N/NC(=O)CNC(=O)COc2ccccc2)o1`, the inhibition is -10.5% (inactive). The same measure for `Cc1ccc(C)c(NC(=O)C(OC(=O)c2ccc(C)s2)c2ccccc2)c1` (stereo not drawn): 16.7% (inactive). Under `Cc1nc2c(-c3ccccc3)c(C)[nH]n2c(=O)c1Cl` stands -1.6% (inactive); under `CCCN(CC1COc2ccccc2O1)C(=S)Nc1ccc(C)cc1` (stereo not drawn), 9.6% (inactive). As to `CCCOC(=O)c1c(NC(=O)c2cnn3c2NC(c2ccccc2)CC3C(F)(F)F)sc2c1CCCC2` (stereo not drawn), the inhibition was -9.3% (inactive). The same measure for `O=C1NC(c2ccc(-c3ccccc3[N+](=O)[O-])o2)C(C(=O)c2ccc(Cl)cc2)C(O)(C(F)(F)F)N1` (stereo not drawn): 13.3% (inactive). Under `O=C(CN1CCN(c2ccccn2)CC1)N1CCc2ccccc21` stands 5.5% (inactive); under `Fc1ccc2[nH]c3c(N4CCSCC4)ncnc3c2c1`, 81.7% (active); under `O=C(N/N=C/c1cccc([N+](=O)[O-])c1)C1CC(=O)N(c2ccc(Br)cc2)C1` (stereo not drawn), -4.8% (inactive). The same measure for `O=C(Nc1nnc(C2COc3ccccc3O2)o1)c1ccc(F)cc1` (stereo not drawn): -27.3% (inactive); for `CC(C)Nc1nnc(SCC(=O)/C=C2\N(C)c3ccccc3C2(C)C)s1`: 21.6% (inactive); for `O=C(CCCCCNC(=O)c1ccccc1)N/N=C/c1ccccc1`: 9.3% (inactive). For the molecule `C/C(=C/C(=O)N1CCN(C)CC1)C(=O)O`, the inhibition is -9.1% (inactive). Take `O=c1oc2cc(O)ccc2cc1-c1ccc(F)cc1`: the inhibition is -2.5% (inactive). The same measure for `CCOC(=O)CSC1=C(C#N)C(c2sccc2C)CC(=O)N1` (stereo not drawn): 56.1% (active); for `CCOC(=O)CSC1=C(C#N)C(c2ccco2)C(C(=O)OCc2ccccc2)=C(C)N1` (stereo not drawn): 34.5% (inactive). For `COc1ccc(NS(=O)(=O)c2ccc(NC(=S)NC(=O)/C=C/c3ccc(C)cc3)cc2)nn1`, the inhibition is -15% (inactive). Consider `COc1ccc(NC(=O)CC2C(=O)OCC3CCCCN32)cc1Cl` (stereo not drawn), for which the inhibition was -8.3% (inactive). `CC(=O)N1CCN(CC(=O)Nc2ccc(SC(F)F)cc2)CC1`: the inhibition was -3.7% (inactive). Turning to `Cc1csc(=Nc2ccccc2)n1CCO`, the inhibition is -4.3% (inactive). The same measure for `Cc1ccc(-c2cc(N)on2)cc1`: -5.1% (inactive); for `O=C(NNC(=S)Nc1ccc(Br)cc1Cl)c1ccco1`: 89.9% (active). The same measure for `COC(=O)c1ccc(NC(=O)c2ccccc2NS(=O)(=O)c2ccccc2)cc1`: 102% (active); for `CCc1c(C)sc(NC(=O)c2ccc(Br)o2)c1C(=O)OC`: 6.5% (inactive). The same measure for `Cc1cccc(NC(=O)Cn2c(=O)n(Cc3ccccc3)c(=O)c3c(C)c(C)sc32)c1`: -17.5% (inactive).
